# Measurements published in PubChem BioAssay.
# Activity calls are given as the source filed them.
# Tests used:
# [1] = tested on: Plasmodium falciparum Sir2 (PF13_0152, Sir2A); test: Plasmodium falciparum Sir2A binding compounds – biochemical, small-molecule microarray, 635 nm fluorescence, primary screen (AID 1098); settings: fluorescence 635 nm, higher = more signal;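 also: score merges spot fluorescence intensity with its signal-to-noise ratio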
# [2] = probe aDKK1 binding to arrayed compounds – biochemical, biotinylated probe, 635/667 nm fluorescence, primary screen (AID 1099); settings: small-molecule microarray, higher = more signal;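 also: score merges 667nm spot fluorescence with signal to noise across triplicate slides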
# [3] = probe aCHRDL2 binding to arrayed compounds – biochemical, biotinylated probe, 635/667 nm fluorescence, primary screen (AID 1100); settings: small-molecule microarray, higher = more signal
# [4] = change in splice reporter luminescence, either direction, cell-based, HEK293, spliceosome inhibition project, primary screen (AID 1101); settings: HEK293 splicing luciferase reporter, 24 h, higher = more signal, called active from +8 up or from −8 down;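 also: HEK293 cells carrying a splicing-competent luciferase reporter gene; test concentration not given here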
# [5] = target: Fibroblast growth factor 10 (Homo sapiens) (UniProt O15520); test: compounds binding fibroblast growth factor 10 – biochemical, small-molecule microarray, 635 nm fluorescence, primary screen (AID 1102); settings: FGF10 binding, fluorescence 635 nm, higher = more signal
# [6] = tested on: glycogen synthase kinase-3 (GSK3A per assay name; protocol says GSK3B); test: compounds binding glycogen synthase kinase-3 – biochemical, small-molecule microarray, 635 nm fluorescence, GSK3A, primary screen (AID 1103); settings: fluorescence 635 nm, higher = more signal; also: the record names both GSK3A and GSK3B
# [7] = target: Epidermal growth factor receptor (Homo sapiens) (UniProt P00533); test: compounds binding epidermal growth factor receptor – biochemical, small-molecule microarray, 635 nm fluorescence, primary screen (AID 1104); settings: EGFR binding, higher = more signal;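 also: score merges 667 nm emission intensity with spot signal to noise over triplicate slides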
# [8] = target: Follistatin-related protein 3 (Homo sapiens) (UniProt O95633); test: compounds binding follistatin-related protein 3 – biochemical, small-molecule microarray, 635 nm fluorescence, primary screen (AID 1105); settings: FSTL3 binding, higher = more signal;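 also: score merges emission near 667 nm and signal to noise per printed spot across three slides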
# [9] = target: Dickkopf-related protein 1 (Homo sapiens) (UniProt O94907); test: small molecules binding DKK1 protein – biochemical, small-molecule microarray, 635 nm fluorescence scan, primary screen (AID 1106); settings: higher = more signal;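 also: score merges emission near 667 nm with signal to noise over three replicate slides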
# [10] = tested on: Inhibin beta A chain (activin A); test: small molecules binding activin A – biochemical, small-molecule microarray, 635 nm fluorescence scan, primary screen (AID 1107); settings: INHBA, higher = more signal;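 also: mouse activin A protein probed at 4.33 µg/mL on printed slides; score merges bound-protein fluorescence near 667 nm with spot signal-to-noise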
# [11] = tested on: Human papillomavirus type 1a protein E7 (residues 44-93); test: small molecules binding HPV E7 44-93 – biochemical, small-molecule microarray, residues 44-93, 635 nm fluorescence, primary screen (AID 1108); settings: fluorescence 635 nm, higher = more signal;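 also: E7 fragment applied at 1 µg/mL in TBST for 1 h at 4 C; score combines spot fluorescence with its signal to noise ratio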
# [12] = hepatitis C replication reporter changes, two-sided – Huh7 cells, luciferase reporter, HCV replication inhibitor project, primary screen (AID 1109); settings: Huh7 HCV replicon luciferase reporter, 48 h; higher = more signal;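 also: huh7 hepatoma cells harbouring a luciferase neomycin HCV replicon reporter; luciferase luminescence as measure of HCV replicon replication; test concentration not given here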
# [13] = target: Left-right determination factor 2 (Homo sapiens) (UniProt O00292); test: small molecules binding LEFTY2 protein – biochemical, small-molecule microarray, 635 nm fluorescence scan, primary screen (AID 1110); settings: higher = more signal
# [14] = target: Calmodulin-1 (Homo sapiens) (UniProt P0DP23); test: small molecules binding calmodulin-1 with EGTA – biochemical, small-molecule microarray, Cy5-labelled CALM1, profiling panel (AID 1111); settings: Cy5-CALM1 binding fluorescence, higher = more signal;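 also: labelled calmodulin applied in Tris saline Tween buffer holding calcium plus EGTA and DTT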
# [15] = target: Calmodulin-1 (Homo sapiens) (UniProt P0DP23); test: small molecules binding Ca-loaded calmodulin-1 – biochemical, small-molecule microarray, Cy5-labelled CALM1, plus calcium, artefact control for SMM control-protein annotation, profiling panel (AID 1112); settings: Cy5-CALM1 binding fluorescence, higher = more signal;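 also: score merges spot fluorescence with signal to noise from triplicate slides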
# [16] = probe aWnt5a binding to arrayed compounds – biochemical, biotinylated probe, 635/667 nm fluorescence, primary screen (AID 1113); settings: small-molecule microarray, higher = more signal;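 also: score merges 667 nm fluorescence intensity with signal-to-noise per printed feature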
# [17] = probe aShh binding to arrayed compounds – biochemical, biotinylated probe, 635/667 nm fluorescence, primary screen (AID 1114); settings: small-molecule microarray, higher = more signal;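 also: probe is biotin-labelled aShh protein from a stem cell growth factor screen; measures binding of labelled protein to compounds printed on the slide; score merges feature fluorescence at 667 nm with signal-to-noise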
# [18] = probe aNog binding to arrayed compounds – biochemical, biotinylated probe, 635/667 nm fluorescence, primary screen (AID 1115); settings: small-molecule microarray, higher = more signal;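 also: probe is biotinylated aNog protein used at 0.15 µg/mL for 1 h at 4 C; z-score combines 667 nm fluorescence of each spot with its signal to noise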
# [19] = target: Torsin-1A-interacting protein 1 (Homo sapiens) (UniProt Q5JTV8); test: compound microarray binding of lysate hLAP1 – cell lysate, small-molecule microarray, COS7 lysate, 635/667 nm fluorescence, primary screen (AID 1116); settings: 635 nm fluorescence, higher = more signal
# [20] = target: Alpha-bungarotoxin (Bungarus multicinctus) (UniProt P60615); test: compounds binding labelled alpha-BTX control protein – biochemical, small-molecule microarray, Alexa647 label, 635/667 nm fluorescence, artefact control for SMM control protein annotation, profiling panel (AID 1117); settings: alpha-BTX-A647 binding fluorescence, higher = more signal
# Alpha-bungarotoxin (Bungarus multicinctus), sequence (P60615 whole entry, looked up): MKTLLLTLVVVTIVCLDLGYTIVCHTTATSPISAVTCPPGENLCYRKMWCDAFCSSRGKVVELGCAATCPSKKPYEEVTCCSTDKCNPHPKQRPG
# Left-right determination factor 2 (Homo sapiens), sequence (O00292 whole entry, looked up): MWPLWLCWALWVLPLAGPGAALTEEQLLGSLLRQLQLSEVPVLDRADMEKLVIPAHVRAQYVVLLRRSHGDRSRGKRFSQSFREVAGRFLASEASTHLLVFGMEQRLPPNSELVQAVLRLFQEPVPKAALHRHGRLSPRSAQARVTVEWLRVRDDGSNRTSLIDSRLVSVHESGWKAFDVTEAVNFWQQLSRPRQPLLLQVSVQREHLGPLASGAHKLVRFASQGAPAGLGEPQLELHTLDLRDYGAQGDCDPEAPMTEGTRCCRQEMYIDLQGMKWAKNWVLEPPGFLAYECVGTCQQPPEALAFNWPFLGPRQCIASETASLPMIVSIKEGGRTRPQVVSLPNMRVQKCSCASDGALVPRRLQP
# Fibroblast growth factor 10 (Homo sapiens), sequence (O15520 whole entry, looked up): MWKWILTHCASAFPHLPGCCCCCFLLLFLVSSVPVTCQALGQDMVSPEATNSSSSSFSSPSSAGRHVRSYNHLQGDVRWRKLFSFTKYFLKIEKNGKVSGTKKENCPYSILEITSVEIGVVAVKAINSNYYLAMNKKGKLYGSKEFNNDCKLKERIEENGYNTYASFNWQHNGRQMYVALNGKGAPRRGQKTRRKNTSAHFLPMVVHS
# Follistatin-related protein 3 (Homo sapiens), sequence (O95633 whole entry, looked up): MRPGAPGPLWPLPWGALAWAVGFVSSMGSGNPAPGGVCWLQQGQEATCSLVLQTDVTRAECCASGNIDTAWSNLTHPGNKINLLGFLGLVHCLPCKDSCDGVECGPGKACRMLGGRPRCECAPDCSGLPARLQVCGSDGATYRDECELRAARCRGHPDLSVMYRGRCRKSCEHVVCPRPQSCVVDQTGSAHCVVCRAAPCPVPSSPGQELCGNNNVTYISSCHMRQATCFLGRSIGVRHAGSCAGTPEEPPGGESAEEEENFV
# Torsin-1A-interacting protein 1 (Homo sapiens), sequence (Q5JTV8 whole entry, looked up): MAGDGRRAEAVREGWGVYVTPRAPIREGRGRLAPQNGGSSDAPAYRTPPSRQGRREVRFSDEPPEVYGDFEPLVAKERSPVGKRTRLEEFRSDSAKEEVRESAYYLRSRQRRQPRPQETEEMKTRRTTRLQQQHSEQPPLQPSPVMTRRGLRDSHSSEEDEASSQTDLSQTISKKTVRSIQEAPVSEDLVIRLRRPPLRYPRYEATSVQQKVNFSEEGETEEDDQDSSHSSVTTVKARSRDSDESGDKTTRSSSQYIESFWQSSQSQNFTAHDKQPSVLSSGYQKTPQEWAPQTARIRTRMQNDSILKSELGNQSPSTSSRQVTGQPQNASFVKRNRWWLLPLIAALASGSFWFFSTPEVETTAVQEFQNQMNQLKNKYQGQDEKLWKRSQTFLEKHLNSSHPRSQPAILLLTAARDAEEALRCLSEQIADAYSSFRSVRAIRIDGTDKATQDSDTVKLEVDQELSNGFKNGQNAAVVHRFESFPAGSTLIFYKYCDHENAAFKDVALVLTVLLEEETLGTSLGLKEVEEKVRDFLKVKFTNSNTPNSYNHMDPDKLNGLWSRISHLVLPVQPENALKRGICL
# Epidermal growth factor receptor (Homo sapiens), sequence (P00533 whole entry, looked up): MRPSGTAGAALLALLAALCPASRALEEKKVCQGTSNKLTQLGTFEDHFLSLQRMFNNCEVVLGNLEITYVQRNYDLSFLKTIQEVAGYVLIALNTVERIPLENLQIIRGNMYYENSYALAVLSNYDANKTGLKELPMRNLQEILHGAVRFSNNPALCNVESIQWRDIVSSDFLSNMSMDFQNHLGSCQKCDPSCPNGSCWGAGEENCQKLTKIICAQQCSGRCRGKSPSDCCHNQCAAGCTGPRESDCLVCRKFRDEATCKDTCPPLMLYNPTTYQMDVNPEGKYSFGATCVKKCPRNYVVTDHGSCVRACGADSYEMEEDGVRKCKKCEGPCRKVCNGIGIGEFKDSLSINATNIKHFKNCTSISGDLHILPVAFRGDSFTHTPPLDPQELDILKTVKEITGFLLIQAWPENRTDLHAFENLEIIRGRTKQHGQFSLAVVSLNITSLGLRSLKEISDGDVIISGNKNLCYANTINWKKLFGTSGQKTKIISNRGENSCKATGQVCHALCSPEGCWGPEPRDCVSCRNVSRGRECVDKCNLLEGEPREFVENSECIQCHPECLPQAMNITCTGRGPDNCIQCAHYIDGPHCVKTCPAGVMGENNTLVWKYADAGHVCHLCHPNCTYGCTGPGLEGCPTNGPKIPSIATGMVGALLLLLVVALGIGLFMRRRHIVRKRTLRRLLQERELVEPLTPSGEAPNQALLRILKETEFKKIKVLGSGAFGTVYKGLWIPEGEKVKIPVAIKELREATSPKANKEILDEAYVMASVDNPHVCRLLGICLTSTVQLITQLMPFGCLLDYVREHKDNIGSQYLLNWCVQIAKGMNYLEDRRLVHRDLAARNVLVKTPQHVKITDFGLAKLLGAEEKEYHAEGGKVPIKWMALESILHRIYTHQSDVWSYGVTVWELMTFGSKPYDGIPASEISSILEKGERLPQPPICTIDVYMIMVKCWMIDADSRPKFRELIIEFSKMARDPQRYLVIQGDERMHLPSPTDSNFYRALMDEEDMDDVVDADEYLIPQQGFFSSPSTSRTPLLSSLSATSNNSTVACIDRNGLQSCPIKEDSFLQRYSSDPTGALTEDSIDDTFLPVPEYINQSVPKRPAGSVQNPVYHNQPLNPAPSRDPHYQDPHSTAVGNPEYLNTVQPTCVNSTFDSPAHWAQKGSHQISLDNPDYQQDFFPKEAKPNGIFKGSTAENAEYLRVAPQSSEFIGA
# Dickkopf-related protein 1 (Homo sapiens), sequence (O94907 whole entry, looked up): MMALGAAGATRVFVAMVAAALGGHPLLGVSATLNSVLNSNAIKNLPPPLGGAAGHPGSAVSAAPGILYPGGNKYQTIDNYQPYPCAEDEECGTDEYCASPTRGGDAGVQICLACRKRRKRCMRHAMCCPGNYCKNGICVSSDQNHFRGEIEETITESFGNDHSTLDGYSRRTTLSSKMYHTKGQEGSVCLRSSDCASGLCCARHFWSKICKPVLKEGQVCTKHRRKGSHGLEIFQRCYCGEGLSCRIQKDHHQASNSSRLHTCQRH
Structure (SMILES),composite z-score [1],composite z-score [2],composite z-score [3],z-score [4],composite z-score [5],composite z-score [6],composite z-score [7],composite z-score [8],composite z-score [9],composite z-score [10],composite z-score [11],z-score [12],composite z-score [13],composite z-score [14],composite z-score [15],composite z-score [16],composite z-score [17],composite z-score [18],composite z-score [19],composite z-score [20]
Cc1ccc(S[C@]2(C(=O)NCCN3CCOCC3)CC(=O)N(Cc3cc(C(F)(F)F)cc(C(F)(F)F)c3)[C@@H]2c2ccc(CO)cc2I)cc1,1.4,0.104,0.868,-2.04 (inactive),-0.743,-0.799,-0.981,-0.492,-1.34,0.551,0.105,-1.59,-1.45,-0.452,0.492,-0.176,-0.331,-0.389,-0.604,-0.306
COCCOC(=O)N1C(=O)[C@@]2(c3cc(C#CCC(C(=O)OC)C(=O)OC)ccc31)[C@H](C(=O)N1CCCCCCC1)[C@H]1C(=O)O[C@H](c3ccccc3)[C@H](c3ccccc3)N1[C@@H]2c1ccc(OCCO)cc1,1.74,2.72,1.65,0.161 (inactive),1.45,1.35,1.76,1.65,2.25,1.62,1.49,-0.981,1.33,2.48,1.67,1.21,1.19,3.01,4.31,3.31
COC(=O)[C@@]1(Cc2ccc(F)cc2)[C@H]2c3cc(C(=O)N(C)C)n(CCc4ccccn4)c3C[C@H]2CN1C(=O)c1ccccc1,0.219,0.849,0.312,-3.62 (inactive),0.355,1.36,0.472,0.869,0.41,0.403,1.39,-0.72,0.384,-0.012,-0.47,1.12,-0.394,0.796,0.468,0.292
CC(=O)NCCCC[C@@H]1NC(=O)[C@@H]2C[C@H](C(=O)NCCCCN(C)C)[C@H](c3ccc(O)cc3)N2C1=O,-0.165,-0.161,0.704,-1.12 (inactive),-0.117,0.0247,-0.588,-0.723,0.295,-0.727,-0.989,-0.581,-0.594,-0.487,0.367,-0.124,-0.214,-0.23,0.646,-0.602
O=C1O[C@@H](c2ccccc2)[C@@H](c2ccccc2)N2[C@@H](c3ccc(O)cc3)[C@]3(C(=O)Nc4ccc(C#CC5(O)CCCCCC5)cc43)[C@@H](C(=O)N3CCCCCCC3)[C@H]12,1.99,2.61,1.26,-0.612 (inactive),1.51,1.38,1.83,1.53,2.49,1.86,1.48,-1.29,1.43,2.6,1.61,1.45,2.73,3.67,4.7,3.03
Cc1ccc(S[C@]2(C(=O)NCC(C)C)CC(=O)N(Cc3ccccc3Cl)[C@@H]2c2ccc(CO)cc2)cc1,-0.248,0.254,0.94,0.35 (inactive),-0.756,-1.15,-1,-2.05,-1.77,-0.544,-0.411,-1.73,-1.46,-0.476,-0.115,-0.228,-0.181,-0.618,-1.08,0.86
COc1c(C)cc(-c2cc3c(c(-c4ccc(Oc5ccccc5)cc4)n2)[Si](C(C)C)(C(C)C)OC3)cc1C,-0.486,0.187,0.0857,0.391 (inactive),0.0668,-0.278,0.168,-0.069,0.0431,0.51,-0.0076,-0.382,-0.0065,0.354,0.777,-0.0721,-0.138,-0.111,-0.0839,0.327
COC(=O)C(CC#Cc1ccc2c(c1)[C@]1(C(=O)N2)[C@H](c2ccc(OCCO)cc2)N2[C@H](c3ccccc3)[C@H](c3ccccc3)OC(=O)[C@H]2[C@@H]1C(=O)NC[C@H](O)c1ccccc1)C(=O)OC,1.62,0.392,0.473,0.348 (inactive),0.826,0.801,0.0713,0.617,0.271,0.39,1.17,-1.39,-0.0571,0.794,0.524,-0.0346,0.356,0.333,-0.585,2.1
C=C(COC)/C(=C/C[C@H](OC(=O)c1ccncc1)c1cccc(OCCO)c1)c1cc(C(=O)OC)ccc1OC,0.901,-0.0771,0.195,-0.147 (inactive),0.837,-0.208,-0.353,0.0001,-0.0833,0.533,-1.16,-1.67,0.229,-0.0871,-0.46,-0.156,-0.0769,-0.104,0.516,1.29
COc1ccc(CCNC(=O)[C@@H]2c3ccccc3C(=O)N(Cc3ccc(OC(F)(F)F)cc3)[C@H]2c2ccc(CO)cc2)cc1,1.7,0.0658,0.396,0.0514 (inactive),0.719,0.965,-0.227,0.251,-0.204,0.258,1.38,-1.81,-0.264,0.107,-0.12,-0.146,-0.147,0.28,1,-0.0177
O=C1O[C@H](c2ccccc2)[C@H](c2ccccc2)N2[C@H]1[C@@H](C(=O)O)[C@]1(C(=O)Nc3ccc(C#CC4(O)CCCCCC4)cc31)[C@H]2c1ccc(OCCO)cc1,0.303,0.2,0.388,-0.117 (inactive),0.299,0.132,-0.329,0.418,-0.623,-0.374,1.5,-1.77,-0.418,1.89,0.475,0.0692,0.0048,0.0028,0.535,2.21
